Reference: PubChem BioAssay AID1159580 (chemical genetic matrix, 2015)
In all, about 5,500 compounds went through this assay and about 2,000 (36%) were called active. Roughly 18% stayed inconclusive and do not appear here. Rule as the data show it: active = normalized growth mostly below about 0.91 (no sharp cut-off); inconclusive = no clear call, values can overlap the other calls; inactive = mostly above about 0.92. The list shows a part of the results.

Experiment: chemical genetic growth profiling, strain panel (AID 1159580);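 also: tested at 20 µM; growth read once vehicle control cultures reached saturation at 30 °C; 1 = growth at the plate median or of vehicle wells; lower values mean less growth of the strain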
Conditions: S. cerevisiae deletion strains, growth OD

Measured: normalized growth

O=C(O)CN(CC(=O)O)Cc1cc2c(-c3ccccc3C(=O)O)c3cc(CN(CC(=O)O)CC(=O)O)c(=O)cc-3oc2cc1O
inactive: locus YAL013W, strain DEP1, active compounds read low 1 | locus YAL021C, strain ccr4, active compounds read low 0.934 | locus YAL030W, strain snc1, active compounds read low 0.962 | locus YBL061C, strain skt5, active compounds read low 0.965 | locus YBR009C, strain hhf1, active compounds read low 0.931 | locus YBR021W, strain FUR4, active compounds read low 0.981 | locus YBR023C, strain chs3, active compounds read low 0.981 | locus YBR171W, strain sec66, active compounds read low 0.965 | locus YBR229C, strain ROT2, active compounds read low 1.01 | locus YBR231C, strain swc5, active compounds read low 0.943 | locus YBR279W, strain paf1, active compounds read low 0.967 | locus YCL011C, strain gbp2, active compounds read low 0.962 | locus YCL016C, strain dcc1, active compounds read low 0.976 | locus YCL029C, strain bik1, active compounds read low 1.02 | locus YCL061C, strain MRC1, active compounds read low 0.937 | locus YCL069W, strain vba3, active compounds read low 0.975 | locus YCR088W, strain abp1, active compounds read low 0.995 | locus YDL005C, strain med2, active compounds read low 0.982 | locus YDL035C, strain GPR1, active compounds read low 0.997 | locus YDL040C, strain nat1, active compounds read low 0.964 | locus YDL074C, strain BRE1, active compounds read low 0.991 | locus YDL101C, strain DUN1, active compounds read low 1.01 | locus YDL134C, strain PPH21, active compounds read low 1.01 | locus YDL185W, strain tfp1, active compounds read low 0.986 | locus YDL192W, strain arf1, active compounds read low 1.02 | locus YDR001C, strain nth1, active compounds read low 0.965 | locus YDR069C, strain doa4, active compounds read low 0.951 | locus YDR101C, strain arx1, active compounds read low 1.01 | locus YDR150W, strain NUM1, active compounds read low 1.02 | locus YDR159W, strain sac3, active compounds read low 0.96 | locus YDR162C, strain NBP2, active compounds read low 0.984 | locus YDR195W, strain ref2 1.04 | locus YDR297W, strain sur2, active compounds read low 0.951 | locus YDR318W, strain mcm21, active compounds read low 1.02 | locus YDR334W, strain swr1, active compounds read low 0.955 | locus YDR335W, strain msn5, active compounds read low 0.932 | locus YDR388W, active compounds read low 1.02 | locus YDR392W, strain spt3, active compounds read low 0.914 | locus YDR502C, strain sam2, active compounds read low 1.02 | locus YEL003W, strain gim4, active compounds read low 0.948 | locus YEL037C, strain rad23, active compounds read low 0.971 | locus YEL061C, strain CIN8 (second series), active compounds read low 0.963 | locus YEL061C, strain CIN8, active compounds read low 1 | locus YER016W, strain bim1, active compounds read low 0.986 | locus YER110C, active compounds read low 1.03 | locus YER111C, strain swi4, active compounds read low 0.934 | locus YER155C, strain BEM2 (second series), active compounds read low 1 | locus YER155C, strain BEM2, active compounds read low 1 | locus YER167W, strain BCK2, active compounds read low 1.02 | locus YFR010W, strain ubp6, active compounds read low 0.992 | locus YGL078C, strain dbp3, active compounds read low 1.02 | locus YGL086W, strain mad1, active compounds read low 1.01 | locus YGL167C, strain pmr1, active compounds read low 0.967 | locus YGL173C, strain kem1, active compounds read low 0.939 | locus YGL227W, strain vid30, active compounds read low 0.977 | locus YGL240W, strain doc1, active compounds read low 0.977 | locus YGL248W, strain PDE1, active compounds read low 1.01 | locus YGL253W, strain hxk2, active compounds read low 0.934 | locus YGR078C, strain PAC10, active compounds read low 0.997 | locus YGR135W, strain pre9, active compounds read low 1 | locus YGR229C, strain SMI1, active compounds read low 0.976 | locus YGR252W, strain gcn5, active compounds read low 1.05 | locus YHR013C, strain ard1, active compounds read low 0.963 | locus YHR030C, strain SLT2, active compounds read low 1 | locus YHR079C, strain IRE1 (second series), active compounds read low 1.02 | locus YHR094C, strain hxt1, active compounds read low 1.01 | locus YHR129C, strain ARP1, active compounds read low 0.997 | locus YHR142W, strain chs7, active compounds read low 0.945 | locus YHR200W, strain rpn10, active compounds read low 1.02 | locus YIL066C, strain RNR3, active compounds read low 0.992 | locus YIL073C, strain SPO22, active compounds read low 1.08 | locus YIL125W, strain kgd1, active compounds read low 1.01 | locus YIR030C, strain dcg1, active compounds read low 1.02 | locus YJL092W, strain hpr5, active compounds read low 0.977 | locus YJL095W, strain BCK1 (second series), active compounds read low 0.961 | locus YJL095W, strain BCK1, active compounds read low 0.976 | locus YJL115W, strain asf1, active compounds read low 0.947 | locus YJL129C, strain trk1, active compounds read low 0.911 | locus YJL134W, strain LCB3, active compounds read low 1.01 | locus YJL154C, strain vps35, active compounds read low 0.984 | locus YJL164C, strain tpk1, active compounds read low 0.929 | locus YJL166W, strain qcr8, active compounds read low 0.969 | locus YJL168C, strain set2, active compounds read low 1.01 | locus YJL187C, strain SWE1 (second series), active compounds read low 0.992 | locus YJL187C, strain SWE1, active compounds read low 0.963
active: locus YAL026C, strain drs2, active compounds read low 0.904 | locus YDR137W, strain rgp1, active compounds read low 0.829 | locus YER015W, strain faa2, active compounds read low 0.897 | locus YHR027C, strain rpn1, active compounds read low 0.874
